Results as given in PubChem BioAssay (NCI).
About 83,000 compounds went through this panel and 20% of them were active in at least one assay; those are over-represented in the sample as a whole.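 Activity criterion: percent growth below 10, measured after cells in 96-well plates were exposed to a single compound concentration for 48 hours.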 Active and inactive are the calls of the source.

Key:
Experiment in all cases: NCI-60 one-dose screen, 48 h (100 = growth as untreated, 0 = no growth, -100 = all killed)
Settings in all cases: 10 µM unless noted
RPMI-8226 leukemia = test system: RPMI-8226 leukemia
OVCAR-8 ovarian = test system: OVCAR-8 ovarian
OVCAR-5 ovarian = test system: OVCAR-5 ovarian
OVCAR-4 ovarian = test system: OVCAR-4 ovarian
SK-OV-3 ovarian = test system: SK-OV-3 ovarian
IGROV1 ovarian = test system: IGROV1 ovarian
OVCAR-3 ovarian = test system: OVCAR-3 ovarian
HS 578T breast = test system: HS 578T breast
NCI/ADR-RES ovarian = test system: NCI/ADR-RES ovarian
T-47D breast = test system: T-47D breast
BT-549 breast = test system: BT-549 breast
MDA-MB-435 melanoma = test system: MDA-MB-435 melanoma
SW-620 colon = test system: SW-620 colon
MCF7 breast = test system: MCF7 breast
HCT-116 colon = test system: HCT-116 colon
HCC-2998 colon = test system: HCC-2998 colon
KM12 colon = test system: KM12 colon

Measured: growth

COC(=O)[C@]12CC[C@@H](C)[C@H](C)[C@@H]1C1=CC[C@@H]3[C@@]4(C)C(C=O)=C[C@@](C)(CO)[C@@H]4[C@H](O)C[C@@]3(C)[C@]1(C)CC2
active: RPMI-8226 leukemia -10.1% | OVCAR-8 ovarian -2.42% | OVCAR-5 ovarian -19.7% | OVCAR-4 ovarian -5.06% | SK-OV-3 ovarian 3.19% | IGROV1 ovarian 3.94% | OVCAR-3 ovarian -91.9% | HS 578T breast -15.6% | NCI/ADR-RES ovarian -10.2% | T-47D breast -19.8% | BT-549 breast -15.6% | MDA-MB-435 melanoma -16% | SW-620 colon -1.77% | MCF7 breast 3.73% | HCT-116 colon -81.4% | HCC-2998 colon -79.2% | KM12 colon 1.71%

C[C@]12CC[C@@H]3c4cc(OC(F)F)c(O)cc4CC[C@H]3[C@@H]1CC[C@@H]2OS(N)(=O)=O
inactive: RPMI-8226 leukemia 26.6% | OVCAR-8 ovarian 39.3% | OVCAR-5 ovarian 57.5% | OVCAR-4 ovarian 67.7% | SK-OV-3 ovarian 39.7% | IGROV1 ovarian 37.1% | HS 578T breast 32.5% | NCI/ADR-RES ovarian 12.5% | T-47D breast 47% | BT-549 breast 67.7% | SW-620 colon 31.2% | MCF7 breast 24.2% | HCT-116 colon 29.8% | HCC-2998 colon 47.5% | KM12 colon 18.9%
active: OVCAR-3 ovarian -0.18% | MDA-MB-435 melanoma 0.824%

COc1cc(C2CC(c3ccc(Nc4ccnc5cc(Cl)ccc45)cc3)=NN2C=O)cc(OC)c1OC (stereo not given)
active: OVCAR-3 ovarian 2.55%
inactive: RPMI-8226 leukemia 21.3% | OVCAR-8 ovarian 74% | OVCAR-5 ovarian 109% | OVCAR-4 ovarian 86.3% | SK-OV-3 ovarian 86.8% | IGROV1 ovarian 106% | HS 578T breast 26.2% | NCI/ADR-RES ovarian 73.4% | T-47D breast 83.2% | BT-549 breast 37% | MDA-MB-435 melanoma 30.5% | SW-620 colon 84% | MCF7 breast 46.3% | HCT-116 colon 13.5% | KM12 colon 68%

Cc1ccc2c(c1)Sc1c(ccc3ccccc13)N2
inactive: RPMI-8226 leukemia 50.4% | OVCAR-8 ovarian 72.3% | OVCAR-5 ovarian 109% | OVCAR-4 ovarian 73.5% | SK-OV-3 ovarian 73.1% | IGROV1 ovarian 42.3% | OVCAR-3 ovarian 70.8% | HS 578T breast 66.4% | NCI/ADR-RES ovarian 57.3% | T-47D breast 47.2% | BT-549 breast 81.2% | MDA-MB-435 melanoma 81.6% | SW-620 colon 73.7% | MCF7 breast 56.5% | HCT-116 colon 29.1% | HCC-2998 colon 67.6% | KM12 colon 55.1%

Cc1ccc(S(=O)(=O)N/N=C\c2cc(Cl)ccc2O)cc1
inactive: RPMI-8226 leukemia 82.3% | OVCAR-8 ovarian 91.2% | OVCAR-5 ovarian 82% | OVCAR-4 ovarian 102% | SK-OV-3 ovarian 63.3% | IGROV1 ovarian 51% | OVCAR-3 ovarian 115% | HS 578T breast 91.3% | NCI/ADR-RES ovarian 71% | T-47D breast 86% | BT-549 breast 91.7% | SW-620 colon 81.4% | MCF7 breast 82.6% | HCT-116 colon 48.2% | KM12 colon 108%

O=C(/C=C/c1c(Cl)nc2sccn12)c1nccs1
inactive: RPMI-8226 leukemia 83.7% | OVCAR-8 ovarian 93.9% | OVCAR-5 ovarian 73.2% | OVCAR-4 ovarian 109% | SK-OV-3 ovarian 89.8% | IGROV1 ovarian 101% | OVCAR-3 ovarian 90.9% | HS 578T breast 65.5% | NCI/ADR-RES ovarian 99.3% | T-47D breast 87.5% | BT-549 breast 109% | MDA-MB-435 melanoma 91.9% | SW-620 colon 77.8% | HCT-116 colon 81.1% | HCC-2998 colon 102% | KM12 colon 89.7%

N#Cc1c(-c2ccccc2)cc(-c2ccc(Nc3nc(Nc4ccc(F)cc4)nc(Nc4ccc(F)cc4)n3)cc2)nc1N
inactive: RPMI-8226 leukemia 14.9% | OVCAR-8 ovarian 97.2% | OVCAR-5 ovarian 70.9% | OVCAR-4 ovarian 108% | SK-OV-3 ovarian 100% | IGROV1 ovarian 95.5% | OVCAR-3 ovarian 89.5% | HS 578T breast 87.8% | NCI/ADR-RES ovarian 76.1% | T-47D breast 77% | BT-549 breast 101% | SW-620 colon 93.9% | MCF7 breast 84.3% | HCT-116 colon 70.7% | HCC-2998 colon 51.8% | KM12 colon 95.3%

Cc1ccc(/C=C/c2c(C(=O)/C=C/c3ccc(Cl)cc3)c(C)nc3ccccc23)cc1
inactive: OVCAR-8 ovarian 13% | SK-OV-3 ovarian 55.1%
active: RPMI-8226 leukemia -31.7% | OVCAR-5 ovarian -33.4% | OVCAR-4 ovarian 6.64% | IGROV1 ovarian 1.39% | OVCAR-3 ovarian -46.2% | HS 578T breast -5.28% | NCI/ADR-RES ovarian -21.6% | T-47D breast 1.89% | BT-549 breast -10.4% | MDA-MB-435 melanoma -47.5% | SW-620 colon -33.1% | HCT-116 colon -59.6% | HCC-2998 colon -82.1% | KM12 colon -24.9%
